D3 antag = antagonists of human D3 dopamine receptor; D3R cells, DiscoveRx beta-arrestin luminescence, antagonist mode; hits give low values; 2.5% of 360,000 active; P35462; max response, negative = inhibition, %; in the data active means max response below about -50%; inconclusive means no clear call, values can overlap the other calls
Target sequence (P35462 whole entry, looked up): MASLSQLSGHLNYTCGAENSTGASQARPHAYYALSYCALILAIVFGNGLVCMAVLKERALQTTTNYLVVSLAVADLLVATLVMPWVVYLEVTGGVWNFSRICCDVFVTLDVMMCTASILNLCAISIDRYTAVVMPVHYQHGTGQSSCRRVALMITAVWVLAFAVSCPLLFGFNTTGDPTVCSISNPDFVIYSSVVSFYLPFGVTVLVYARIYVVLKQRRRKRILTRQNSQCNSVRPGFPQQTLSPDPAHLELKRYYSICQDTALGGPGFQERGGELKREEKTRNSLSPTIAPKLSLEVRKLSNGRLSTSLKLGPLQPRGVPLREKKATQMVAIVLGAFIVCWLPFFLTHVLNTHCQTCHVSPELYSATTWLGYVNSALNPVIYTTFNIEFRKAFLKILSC
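Cells expressing the human receptor were seeded at 1500 cells/well, incubated overnight at 37 degrees C in 5% CO2, then exposed to library compounds with dopamine controls for 90 minutes at 37 degrees C before luminescent detection.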
TGFb inhibitor = blocks TGF-b signaling | HepG2 CAGA-GFP TGF-b/SMAD3 reporter, GFP fluorescence, 18 h; TGF-beta stimulated, 500 pg/mL final | Potency, µM (top dose mostly 46.1 µM), usual class: inhibitors | 1.2% of 410,000 active; further: nearly all actives have a fitted effect of over 65% in size
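Smad-responsive CAGA-GFP expression was quantified in HEPG2 cells exposed to compounds and 500 pg/mL final TGF-beta for 18 h at 37 degrees C; unstimulated wells defined full inhibition.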
HepG2 tox-1 = counter-screen for TGF-b inhibitors: cytotoxicity in HepG2 cells; HepG2 CAGA-GFP viability, ATP luminescence, 18 h; Potency, µM (series often up to 46.1 µM), actives largely listed as cytotoxic; 0.76% of 410,000 active; AID 588856
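CellTiter-Glo luminescence gave cytotoxicity after 18 hours at 37 degrees C. The cells were HepG2 CAGA-GFP in 1% FBS DMEM, stimulated with 500 pg/mL TGF-beta after compound addition. %Activity was normalised to no-cell wells (complete cell-killing) and DMSO (no toxicity), and curves were fitted and classified.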
DRD3 agonist = D3 dopamine receptor (human) agonism. P35462. D3R DiscoveRx beta-arrestin cells, luminescence, 90 min. max activation, %. 0.58% of 410,000 active. AID 652048; in the data active means max activation above about 30%
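Cells at 1500/well, incubated overnight, then treated with pinned compounds (dopamine as control) for 90 min at 37 degrees C. DiscoveRx reagent added for 30 - 60 minutes at room temperature; luminescence read.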
ATXN viability = reduces viability in counter-screen for ATXN expression inhibitors. S2 cells (HEK-293 line with an ATXN2-luciferase reporter) viability, CellTiter-Fluor protease fluorescence, 24 h. Potency, µM (doses to about 56.7 µM), actives largely listed as cytotoxic. 0.49% of 400,000 active; further: nearly all actives have a fitted effect of over 40% in size
ATXN2 expr inh = inhibitors of ATXN2 expression | Potency, µM (series often up to 57 µM), most hits filed as inhibitors | AID 1745845 | HEK-293 ATXN2-luciferase reporter, luminescence, 24 h | 0.72% of 360,000 active; further: nearly all actives have a fitted effect of over 55% in size
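ATXN2-luciferase reporter cells (luciferase flanked by upstream and downstream ATXN2 gene portions) were treated 24 h at 37 °C with compounds at up to 57 uM. SteadyGlo luminescence gave expression; GF-AFC fluorescence gave viability.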
TGFb confirm = confirmation of TGF-b signaling inhibitors in HepG2 reporter cells. shares compounds with TGFb inhibitor. HepG2 CAGA-GFP TGF-b reporter, GFP fluorescence, 18 h; cells stimulated with TGF-beta, 500 pg/mL. Potency, µM (titrated, usually from 46.1 µM), usual class: inhibitors. 63% of 1,600 active; further: nearly all actives have a fitted effect of over 65% in size
HepG2 tox-2 = toxic to HepG2 cells in TGF-b counterscreen; shares compounds with TGFb inhibitor; HepG2 CAGA-GFP viability, ATP luminescence, 18 h; cells stimulated with TGF-beta, 500 pg/mL; Potency, µM (titrated, usually from 46.1 µM), most hits filed as inhibitors; 27% of 1,600 active; AID 720535; further: nearly all actives have a fitted effect of over 70% in size
CCL64 TGFb inh = TGF-b inhibition, CCL64 orthogonal assay. shares compounds with TGFb inhibitor. CCL64 CAGA-GFP reporter, TGF-b stimulated, GFP fluorescence, 18 h. Potency, µM (doses to about 46.1 µM), most hits filed as inhibitors. 41% of 1,600 active. AID 720536; further: nearly all actives have a fitted effect of over 65% in size
TGFb COP inh = blocks TGF-b signaling in HepG2 COP reporter | shares compounds with TGFb inhibitor | HepG2 COP-GFP TGF-b reporter, GFP fluorescence, 18 h; cells stimulated by added recombinant TGF-beta | Potency, µM (series often up to 46.1 µM), actives largely listed as inhibitors | 3% of 1,600 active | AID 720537; further: nearly all actives have a fitted effect of over 70% in size
Of the large screens only hits and unclear results are named; the others gave an inactive call (follow-up assays come after a bar, where shown). Hits are enriched below; roughly 4.8% of the tested compounds scored in any of these assays. Unless noted, the call rests on the fitted dose curve; in most records, active means well fitted curve in the direction sought with a large enough effect; inconclusive means small, poorly fitted or top-dose-only effect, or another doubt; inactive means no such curve, though single readings can be large; an effect the other way counts as inactive or inconclusive.

NC(=S)NN=Cc1c[nH]c2nccnc12	D3 antag active, TGFb inhibitor 13µM, ATXN viability inconclusive (no result: ATXN2 expr inh) | TGFb confirm inconclusive | HepG2 tox-2 inconclusive | CCL64 TGFb inh inactive | TGFb COP inh inactive
COc1ccc2nc(Nc3nc(CSc4nc5ccccc5[nH]4)cc(=O)[nH]3)nc(C)c2c1	TGFb inhibitor 2.8µM | TGFb confirm 8.2µM | HepG2 tox-2 inconclusive | CCL64 TGFb inh 18µM | TGFb COP inh inactive
CCC1=Nc2cc(C(=O)NCC3CCCO3)ccc2Sc2ccc(Br)cc21 (configuration not stated)	TGFb inhibitor 11µM, ATXN viability inconclusive (no result: ATXN2 expr inh) | TGFb confirm 18µM | HepG2 tox-2 inactive | CCL64 TGFb inh inconclusive | TGFb COP inh inactive
CC(C)(C)NC(=O)C[C@H]1C[C@H](C(=O)N2CCCCC2)[C@@]2(C)c3[nH]c4ccc(Cl)cc4c3CCN2C1=O	D3 antag inconclusive, TGFb inhibitor inconclusive, ATXN viability inconclusive | TGFb confirm inconclusive | HepG2 tox-2 inactive | CCL64 TGFb inh inactive | TGFb COP inh inactive
Cc1ccc(NC(=O)COC(=O)C2(c3ccc(Cl)cc3)CCCC2)cc1	TGFb inhibitor 10µM, ATXN viability inconclusive, ATXN2 expr inh inconclusive | TGFb confirm inconclusive | HepG2 tox-2 inconclusive | CCL64 TGFb inh inconclusive | TGFb COP inh inactive
CCc1ccc(CN(Cc2cn[nH]c2-c2ccc(OC)cc2)C(=O)Nc2cc(Cl)ccc2OC)cc1	TGFb inhibitor inconclusive (no result: D3 antag, ATXN viability, ATXN2 expr inh)
C[C@@H](C(=O)NCCc1ccccc1)N1C(=O)N2CCc3c([nH]c4ccccc34)[C@@]2(C)C1=O	TGFb inhibitor 10µM, ATXN viability inconclusive | TGFb confirm 16.4µM | HepG2 tox-2 inconclusive | CCL64 TGFb inh inconclusive | TGFb COP inh inactive
FC(F)(F)c1cccc(-c2nc3nc(Cl)c(Cl)nc3[nH]2)c1	TGFb inhibitor 2.2µM (no result: ATXN2 expr inh) | TGFb confirm 6.5µM | HepG2 tox-2 6.5µM | CCL64 TGFb inh 5.2µM | TGFb COP inh inactive
O=C(N/N=C/c1cccc2ccccc12)c1ccncc1	none (no result: ATXN2 expr inh)
CCOc1ccc(N(CC(=O)N/N=C/c2cc([N+](=O)[O-])ccc2Cl)S(C)(=O)=O)cc1	TGFb inhibitor 7.94µM | TGFb confirm 14.6µM | HepG2 tox-2 inactive | CCL64 TGFb inh inconclusive | TGFb COP inh inactive
COc1ccc2c(CNCCc3ccc(SC)cc3)c(C(=O)O)n(Cc3ccc(F)cc3)c2c1	TGFb inhibitor inconclusive, ATXN viability inconclusive, ATXN2 expr inh inconclusive (no result: D3 antag)
Nc1ccc(C(=O)N/N=C/c2cn(Cc3ccc(F)cc3)c3ccccc23)cc1	TGFb inhibitor 7.9µM | TGFb confirm 5.8µM | HepG2 tox-2 2.1µM | CCL64 TGFb inh inactive | TGFb COP inh inactive
COc1ccc(CCN(C(=S)Nc2ccccc2)C2CC(=O)N(c3ccccc3)C2=O)cc1 (configuration not stated)	none
COc1ccc(-n2cc(CNCCCn3ccnc3)c(-c3ccccc3Cl)n2)cc1	D3 antag inconclusive
C[C@]12c3[nH]c4ccc(Cl)cc4c3CCN1C(=O)[C@@H](CC(=O)NCC13CC4CC(CC(C4)C1)C3)C[C@@H]2C(=O)N1CCOCC1	D3 antag -50, TGFb inhibitor 10µM, ATXN viability inconclusive, ATXN2 expr inh inconclusive | TGFb confirm 21µM | HepG2 tox-2 inconclusive | CCL64 TGFb inh inconclusive | TGFb COP inh inactive
Cn1c(C(=O)N2CCCC(C(=O)NCCCSC3CCCCC3)C2)cc2sccc21 (configuration not stated)	TGFb inhibitor 13µM | TGFb confirm inconclusive | HepG2 tox-2 inconclusive | CCL64 TGFb inh inconclusive | TGFb COP inh inactive
CCc1cc(C(=O)c2ccccc2)c(N)s1	ATXN viability inconclusive
Cc1ccc(-c2csc3ncnc(N4CCc5ccccc5C4)c23)cc1	none
O=C(Nc1cc(Sc2ccccn2)cc([N+](=O)[O-])c1)c1cccc(F)c1	TGFb inhibitor 11µM, ATXN viability inconclusive | TGFb confirm 10µM | HepG2 tox-2 inconclusive | CCL64 TGFb inh 13µM | TGFb COP inh inactive
COc1cccc(CN2C(=O)c3ccccc3Sc3ccc(C(=O)NCc4ccccc4)cc32)c1	none (no result: D3 antag)
CN(c1ccccc1)S(=O)(=O)c1ccc(NC(=O)c2nc(S(C)(=O)=O)ncc2Cl)cc1	D3 antag -108, TGFb inhibitor 5.6µM, HepG2 tox-1 5.6µM, ATXN viability 16µM, ATXN2 expr inh 14µM | TGFb confirm 2.9µM | HepG2 tox-2 4.1µM | CCL64 TGFb inh 1.8µM | TGFb COP inh 6.5µM

Bioassay records deposited in PubChem by National Center for Advancing Translational Sciences (NCATS).
